Pf growth 96h: Primary qHTS for delayed death inhibitors of the malarial parasite plastid, 96 hour incubation; P. falciparum luciferase reporter growth, 96 h; Potency, µM (series often up to 28.7 µM), inactives show top-dose activity change, negative = inhibition, most hits filed as inhibitors; actives 6.9% (n = 320,000); AID 504834, 2011; note: potency is the fitted concentration of half-maximal effect; % is set by controls: 0 for no effect and ±100 for the full control effect
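Plates of compound plus infected erythrocytes (2% hematocrit, 0.05% parasitemia final) incubate 96 hours, 37 C, 5% CO2. Detection reagent added; reduced luminescence from the parasites' luciferase reporter flags inhibition.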
Pf growth 48h: Primary qHTS for delayed death inhibitors of the malarial parasite plastid, 48 hour incubation | P. falciparum luciferase growth in erythrocytes, 48 h | Potency, µM (highest dose often 28.7 µM), without a hit: at the highest dose activity change, negative = inhibition, hits mostly inhibitors | actives 5.9% (n = 310,000) | AID 504832, 2011; note: potency is the fitted concentration of half-maximal effect; % is set by controls: 0 for no effect and ±100 for the full control effect
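Here the parasites carry a stable luciferase gene and grow inside erythrocytes in Albumax-based RPMI medium with compound for one erythrocytic cycle. Activity is scored as loss of luminescent signal.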
HCV inh: qHTS Assay for Inhibitors of Hepatitis C Virus (HCV); Potency, µM (series often up to 41.8 µM), inactives show at the top dose activity change, negative = inhibition, hits mostly inhibitors; Huh7.5.1 HCVcc-Cre infection, luciferase reporter, 44 h; actives 3.4% (n = 340,000); note: potency is the fitted concentration of half-maximal effect; % is set by controls: 0 for no effect and ±100 for the full control effect
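Cells seeded at 1,000/well and cultured 4 h, then compounds added followed by HCVcc-Cre virus (~0.5 moi). After 44 h further culture, luciferase substrate was added, plates held 15 min at room temperature, and luminescence read for 15 sec.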
Cycloheximide cs: Cycloheximide Counterscreen for Small Molecule Inhibitors of Shiga Toxin. cell reporter, cycloheximide protein synthesis inhibition counterscreen. max response, %. actives 12% (n = 300,000). AID 2314, 2010; in the data active = max response mostly above about 13%, no sharp cut-off; inactive = mostly below about 14%; note: read at 38.3 µM for the half of the compounds with a filed dose; 0% is about no effect
HCMV inh: qHTS Assay for inhibitors of the human cytomegalovirus (HCMV); actives 4.5% (n = 410,000); activity change, negative = inhibition, % at 57.5 µM; HFF cells, HCMV-luciferase reporter, 72 h; stronger effect = lower value; in the data active = activity change below about -60%; inconclusive = no clear call, values can overlap the other calls; inactive = above about -39%; note: % is set by controls: 0 for no effect and ±100 for the full control effect
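Two compound doses tested in HFFs infected with HCMV-luciferase, MOI 1 PFU/cell, 72 h at 37C. Lysate luminescence read with OneGlo; data normalized against buffer-only and 10uM Salinomycin inhibitor controls.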
Shiga toxin inh: A qHTS for Small Molecule Inhibitors of Shiga Toxin; inhibition, % at 38.7 µM; actives 9.2% (n = 290,000); AID 2315, 2010; Vero cells, Shiga toxin protein synthesis inhibition reporter; in the data active = inhibition mostly above about 28%, no sharp cut-off; inactive = mostly below about 43%; note: 0% is about no effect
* marks the source's active call; other numbers are inactive results; i = inactive; ? = inconclusive; . = not tested or not shown; [ ] = another dose, or the depositor's remark. This is a sample that favours compounds with a hit; in the whole collection about 21% have one here. Unless noted, calls come from the whole dose curve; as a rule, active = well fitted inhibition curve with a large enough effect; inconclusive = small, poorly fitted or top-dose-only effect, or another doubt; inactive = no such curve, though single readings can be large or run the other way.

SMILES	Pf growth 96h	Pf growth 48h	HCV inh	Cycloheximide cs	HCMV inh	Shiga toxin inh
CCc1ccccc1NS(=O)(=O)c1ccc2[nH]cc(C(=O)NCC3CCCO3)c(=O)c2c1 (stereo not drawn)	.	.	-11.9%	-4.9	26.0	-6.6
COc1ccc(-c2nnn(CC(=O)c3ccccc3)n2)cc1OC	?	.	-29.1%	4.3	7.2	-3.9
COc1ccc(OC)c2c1sc(=NC(=O)c1ccco1)n2C	?	.	7.94µM*	-2.3	-5.9	-8.5
COc1cccc(-c2cc(C(=O)NCC3CCCO3)c3cc(C)cc(C)c3n2)c1 (stereo not drawn)	?	?	?	11.8*	-9.6	14.5
CCc1nn(CC(=O)N(C)C2CCCCC2)c(=O)c2cc3cc(C)ccc3n12	27.0%	-16.1%	-8.7%	10.0	-21.6	-4.8
COc1cc(-c2cc(=O)c3c(O)cc(O)cc3o2)ccc1O	13.1µM*	?	12.6µM*	37.0*	.	39.3*
O=C(Nc1c(Cl)cccc1Cl)Oc1cccc2cccnc12	.	.	.	.	-97.8*	.
COc1ccc(Cn2c(=S)[nH]c3cc(C(=O)N4CCN(c5ccccc5)CC4)ccc3c2=O)cc1	?	9.8%	-4.7%	-4.6	14.6	-1.2
COC(=O)CCNC(=O)N1CCN(c2nnc(C)c3c(C)n(-c4ccccc4)nc23)CC1	.	.	.	.	-3.8	.
COc1ccc(Nc2cc(C)nc(NCc3ccccc3)n2)cc1	1.65µM*	0.465µM*	?	1.4	?	22.4
COc1ccc(-c2nn(-c3ccccc3)cc2C(=O)Nc2ccc(C(=O)O)cc2)cc1	?	-15.2%	?	-4.2	13.1	-7.4
O=C(Nc1cc(C(F)(F)F)ccc1-n1cncn1)c1ccc(F)cc1Cl	7.9%	-5.4%	-22.3%	.	0.5	.
Cc1ccc2[nH]c(CSc3nnc(C)s3)cc(=O)c2c1	.	.	.	.	1.9	.
O=C(c1ccc(F)cc1)C1CCN(Cc2ccccc2)CC1	.	.	-4.7%	.	0.8	.
Cc1ccc(CNC(=O)O[C@H]2CC[C@@]34CCCN3C(=O)CCC[C@H]4[C@H]2Cc2ccccc2)cc1	.	.	.	.	-0.5	.
CCOc1ccc(CN(C)C(=O)c2cc3ccccc3o2)cc1OC	?	-7.3%	-13.7%	4.4	69.4	20.8
CN(Cc1ccon1)C(=O)c1ccc2nc(Cc3cccc(Cl)c3)oc2c1	13.1µM*	-0.3%	-4.5%	22.3	?	4.5
CCC1(c2ccc(F)cc2)NC(=O)N(CC(=O)Nc2ccccc2Cl)C1=O (stereo not drawn)	?	-10.0%	-0.6%	-1.6	20.6	-3.0
Cc1ccc(-c2nc(Cn3c(SCc4ccc(F)cc4)nc4cccnc43)c(C)o2)cc1	.	.	.	.	-5.1	.
COc1cccc(C=NN2CCCCCC2)c1OC	.	.	-14.5%	.	-30.0	.
COc1cccc(CNc2nc3nc(C)cc(C)n3n2)c1	.	28.9%	5.1%	11.0*	-13.9	65.8
COc1cc(O)c2c(=O)cc(-c3ccccc3)oc2c1	25.2%	55.9%	17.8%	11.0*	13.7	14.2
COc1ccccc1N1CCN(/N=C/c2cccc(O)c2)CC1	-26.9%	56.1%	10.0%	29.0*	52.8	85.5*
O=C(/C=C/c1ccco1)NCC1COc2ccccc2O1 (stereo not drawn)	-10.9%	5.7%	8.8%	35.6*	36.4	39.9
NNC(=O)CNC(c1ccccc1)c1cc(Br)ccc1NC(=O)CCN1CCOCC1 (stereo not drawn)	9.28µM*	11.7µM*	?	12.3	-14.5	2.8
SMILES	Pf growth 96h	Pf growth 48h	HCV inh	Cycloheximide cs	HCMV inh	Shiga toxin inh
COc1ccc(-c2cc(C(=O)Oc3ccc(C#N)cc3)no2)cc1	.	.	.	.	13.0	.
Cc1ccc(/C=C/c2nc3ccccc3[nH]2)cc1	.	.	.	.	-91.2*	.
COc1ccc(-c2csc(NC(=O)c3ccco3)n2)cc1	-21.5%	270.2%	?	55.5*	90.6	50.1*
O=C(NC(NC(=S)Nc1ccc(Cl)cc1)C(Cl)(Cl)Cl)c1ccco1 (stereo not drawn)	20.5%	10.4µM*	-29.8%	-3.3	-35.6	-12.0
CCCCN1/C(=C/c2cccc[n+]2C)Sc2cc(NC(C)=O)ccc21	10.9%	4.15µM*	-6.8%	1.5	3.8	-9.0
N#Cc1c(-n2ncnc2-c2ccc(Br)cc2)sc2c1CCCCC2	.	.	.	.	-20.5	.
CC(C)(C)c1ccc(C(O)c2ncc(-c3cccc(F)c3)[nH]2)cc1 (stereo not drawn)	.	.	.	.	-3.4	.
COC(=O)c1ccc(NC(=O)c2nc(S(=O)(=O)Cc3cccc(C)c3)ncc2Cl)cc1	-19.0%	17.6%	?	13.2	-101.3*	24.8
Cc1oc(-c2ccc(-c3ccccc3)cc2)nc1CN(CCO)C(C)C	?	158.7%	?	37.2*	40.0	32.5
Cc1cccc(OCCC(=O)OCC(=O)Nc2c(C)nn(-c3ccccc3)c2C)c1	8.6%	-0.6%	-0.7%[8.37 µM]	.	.	.
COc1cc(NC(=S)NCc2ccco2)cc(OC)c1OC	5.22µM*	-1.3%	9.3%	3.2	-16.6	-5.0
O=C(Nc1ccc(F)c(Cl)c1)Nc1csc2ccccc12	?	?	?	38.0*	-98.4*	56.7*
COc1ccc(NC(=O)CSc2nc3ccccc3c(=O)n2CCCO)cn1	?	?	5.5%	.	-1.7	.
O=C(c1cc(-c2cccc(Cl)c2)on1)N1CCN(c2ccccc2)CC1	16.2%	35.9%	13.1%	15.3	93.4	24.3
Cc1ccc(NC(=O)CN(C)Cc2cccs2)cc1Cl	47.4%	36.5%	-12.4%	15.7*	?	21.8
CCC1CCCCN1S(=O)(=O)c1ccc(C(=O)Nc2sc3c(c2C(N)=O)CCC3)cc1 (stereo not drawn)	.	.	.	.	-30.9	.
Cn1cc(S(=O)(=O)NC[C@H]2O[C@@H](n3ccc(=O)[nH]c3=O)[C@H](O)[C@@H]2O)cn1	.	.	6.2%	.	-9.2	.
CCCC12CN3CCN(CC(C3)/C1=N\NC(=O)c1ccccc1N)C2	9.7%	23.3%	11.5%	24.9*	-12.8	37.9*
C=CCNC(=O)/C(C#N)=C/c1ccc2c(c1)OCCO2	-5.0%	18.2%	-8.5%	39.5*	-31.8	85.3*
O=C(NCc1csc(-c2cccs2)n1)C1CCC1	160.1%	99.1%	-7.1%	37.5*	48.3	48.0*
O=C(COc1ccc(Cl)cc1)NCc1nnc(SCC(=O)Nc2ccc(F)cc2F)o1	-24.7%	23.4%	15.0%	-2.1	-28.3	-26.0
CC(C)OC(=O)Nc1ccc(-c2ccc(NC(=O)OC(C)C)cc2Cl)c(Cl)c1	-0.3%	-8.9%	3.4%	-1.2	-17.8	-4.9
Cn1c(=O)n(Cc2ccc(F)cc2)c(=O)c2c1nc1n2CCN1Cc1ccco1	?	?	?	7.7	?	-15.8
